A selection: hits, their analogues and other compounds. The true share with any hit is near 2.4%.
D2 ag-1: agonists of human D2 dopamine receptor; HEK293 T-REx D2 cells, calcium flux agonist mode; activation, % at 2 µM; 0.53% of 340,000 active; AID 485358; P14416;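 active = activation over 3 SD above normal in the single-dose calcium agonist read, cut at about 30% in these data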; note: 0% is about no effect
Target sequence (P14416 whole entry, looked up): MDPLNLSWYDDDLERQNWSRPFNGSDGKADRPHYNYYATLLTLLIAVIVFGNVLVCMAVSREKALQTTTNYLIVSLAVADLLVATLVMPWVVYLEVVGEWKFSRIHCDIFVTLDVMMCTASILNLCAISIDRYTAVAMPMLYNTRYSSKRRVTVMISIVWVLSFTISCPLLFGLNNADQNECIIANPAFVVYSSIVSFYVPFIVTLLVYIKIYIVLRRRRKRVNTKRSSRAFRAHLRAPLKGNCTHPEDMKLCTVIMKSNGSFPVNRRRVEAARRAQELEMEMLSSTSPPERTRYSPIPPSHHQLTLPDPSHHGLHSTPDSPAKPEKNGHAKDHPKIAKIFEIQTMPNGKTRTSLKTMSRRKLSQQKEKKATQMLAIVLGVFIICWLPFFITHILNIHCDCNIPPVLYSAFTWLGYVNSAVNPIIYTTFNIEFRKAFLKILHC
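In this primary screen, compounds producing a positive calcium signal within 180 s of addition to tetracycline-induced, force-coupled HEK293 Trex D2 cells are flagged; cells are dye-loaded with a no-wash calcium kit beforehand.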
D2 PAM-1: potentiates the human D2 dopamine receptor allosterically | DiscoveRx D2 beta-arrestin cells, luminescence, 90 min; 100% = 57 uM dopamine signal | potentiation, % (test concentration not listed) | 0.23% of 360,000 active | AID 624464; in the data active = potentiation above about 50%; inconclusive = mostly about 30% to 49%
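PathHunter beta-arrestin assay in DiscoveRx D2 cells. Compounds were added with an EC20 of dopamine (50 nM final) for 90 min at 37 deg C. Luminescence was read 1 h after detection reagent, with 57 uM dopamine as the EC100 control.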
D2 ag-2: agonists of human D2 dopamine receptor (beta-arrestin) | P14416 | DiscoveRx PathHunter D2 beta-arrestin, luminescence, 90 min; 100% = 57 uM dopamine signal | activation, % (no concentration beside the values) | 0.084% of 360,000 active; in the data active = activation above about 40%; inconclusive = between about 15% and that limit
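Agonist mode: compounds alone added to overnight-plated D2 PathHunter cells for 90 min at 37 C, with 57 uM final dopamine (EC100) defining full response. Beta-arrestin recruitment detected by chemiluminescent reagent, read after 1 h at ambient temperature.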
D2 PAM-2: positively modulates the human D2 dopamine receptor allosterically; AID 485347; HEK293 T-REx D2, calcium flux, EC20 dopamine potentiation; potentiation, % at 10 µM; 0.34% of 340,000 active; P14416;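 active = potentiation over 3 SD above the plate norm, cut at about 30% in these data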; note: 0% is about no effect
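Potentiation of an EC20 dopamine calcium response is measured in a force-coupled, tetracycline-inducible Hek293 Trex D2 line. Compound-only kinetic reads over 180 s flag agonists before dopamine addition.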
D2 antag: antagonists of human D2 dopamine receptor; P14416; inhibition, % at 10 µM; HEK293 TREx D2 cells, calcium flux, dopamine EC80; 2% of 340,000 active; in the data active = inhibition above about 30%; inactive = below that, where a call was filed; note: 0% is about no effect
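Measurement of antagonist activity uses fluorescent calcium dye in inducible HEK293 T-REx D2 cells: 10 s baseline, compound addition with 180 s read, EC80 dopamine addition with a further 180 s read.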
Numbers without * were called inactive; ? = inconclusive; nt = not tested or not shown.

SMILES	D2 ag-1	D2 PAM-1	D2 ag-2	D2 PAM-2	D2 antag
Cc1cccc(NC(=S)NCc2ccc(F)cc2)c1C	0	-5	3	13	-8
CC(C)(C)NC(=O)C(c1ccncc1)N(C(=O)c1csnn1)c1ccccc1 (stereo unspecified)	0	-10	-3	-1	-14
COc1ccc(C(CNC(=O)c2cc(F)c(F)c(F)c2F)N2CCOCC2)cc1 (stereo unspecified)	-1	-11	-3	-5	40*
O=C(c1ccccc1)c1ccc(Cn2cc(CCCO)nn2)cc1	-1	-12	-1	6	5
O=C(Nc1ccc(F)c(F)c1)c1ccc(-n2cncn2)c([N+](=O)[O-])c1	0	2	14	-7	-27
Cc1cccc(Nc2nc(N)c([N+](=O)[O-])c(N3CCN(C)CC3)n2)c1	-1	-35	-5	-30	55*
CCCCCCN1CCN(C2CN(C3CCCCC3)S(=O)(=O)C2)CC1 (stereo unspecified)	nt	-14	-3	nt	nt
O=C(NCc1ccccc1Cl)c1ccc(CSc2nc3ccncc3[nH]2)cc1	-1	2	2	28	-9
O=C(NC1CC2CCCC(C1)N2Cc1cccs1)N1CCOCC1 (stereo unspecified)	nt	-39	-2	nt	nt
O=C(c1ccc2c(=O)n(CCc3ccccc3)c(=O)[nH]c2c1)N1CCN(c2ccccc2)CC1	4	-1	-3	30*	-4
O=C(NCCCN1CCc2ccccc2C1)Nc1ccc(Br)cc1	0	-34	1	-19	31*
O=C(CNC(=O)c1cccc(-n2cnnn2)c1)Nc1ccc(F)c(F)c1	0	-2	-2	-20	38*
CC(C)(CC(=O)O)Cc1nc(-c2ccc(Cl)cc2)no1	-2	-6	-3	-4	44*
CC1(c2ccc(OC(F)F)cc2)NC(=O)N(CC(=O)Nc2cccc(F)c2)C1=O (stereo unspecified)	33*	-4	1	2	-14
Cc1ccc(NC2=NCC(=O)N2c2ccc3c(c2)OCCO3)c(C)c1	-1	-10	-1	31*	9
CCN(CC(=O)Nc1cc(Cl)ccc1C)C(=O)COc1ccccc1F	-2	-28	-3	4	40*
CCCc1cc(=O)oc2c3c(cc(OCC(=O)N[C@@H](C)C(=O)O)c12)OC(C)(C)CC3	1	-8	-5	14	33*
CCC(C)(C)n1nnnc1C(c1ccc(O)c(OC)c1)N1CCc2ccccc2C1 (stereo unspecified)	0	-10	-1	2	35*
Cc1cccc(N2C(=O)C(Cl)=C(Nc3c(C)n(C)n(-c4ccccc4)c3=O)C2=O)c1C	1	-18	1	-2	4
COc1ccc(NC(=S)N2CCN(C(=O)c3ccco3)CC2)c(OC)c1	10	-11	1	-1	2
Cc1cc(C)nc(OC(C(=O)O)C(OCC(C)C)(c2ccccc2)c2ccccc2)n1 (stereo unspecified)	2	72*	3	-6	-9
Cc1ccc(NC(=O)C2CC(=O)NC(N3CCc4ccccc43)=N2)cc1 (stereo unspecified)	1	-11	-4	-18	44*
O=c1c2ccccc2[nH]c(=S)n1CCCN1CCN(C2CCCCC2)CC1	0	-31	2	-24	82*
CCN1C(=O)CSc2ccc(C(=O)NCCCN3CCOCC3)cc21	35*	-10	-2	-7	-1
OCC1CCCCN1CC(O)COC(c1ccc(F)cc1)c1ccc(F)cc1 (stereo unspecified)	0	-4	-2	-5	31*
SMILES	D2 ag-1	D2 PAM-1	D2 ag-2	D2 PAM-2	D2 antag
Cc1nc2c(-c3ccc(Cl)cc3)c(C)[nH]n2c(=O)c1Cc1ccccc1	0	-16	2	-40	15
Cc1ccc(NC(=O)CCCCCN2C(=O)c3ccccc3C2=O)nc1	-1	-7	1	6	4
O=C(O)CC/C(=N\Nc1ccc(S(=O)(=O)N2CCOCC2)cc1[N+](=O)[O-])c1cccs1	-1	-8	-5	-2	30*
Nc1nonc1-c1nc2ccccc2n1CC(=O)Nc1ccc(F)cc1	5	nt	nt	9	nt
CCCNC(=O)CSC1=N/C(=C/c2ccc(F)cc2)C(=O)N1CC	0	-13	-2	9	35*
COc1ccc(CNCCCn2cnc3c(SC)ncnc32)cc1	nt	-8	-5	nt	nt
CCOC(=O)C1(CCc2ccccc2)CCN(C(=O)CN2CCOC2=O)CC1	0	-1	-2	13	37*
Cn1c(Cl)c(/C=N/OC(=O)c2ccc(Cl)cc2)c2ccccc21	0	-2	1	-3	56*
Cc1ccccc1NC(=S)NC1CC2CCC(C1)N2Cc1ccco1 (stereo unspecified)	0	-21	-2	-18	39*
Cc1ccc(Cn2c(=O)n(CCCCC(=O)NCc3ccccc3Cl)c(=O)c3ccccc32)cc1	1	nt	nt	-5	nt
Cc1ccc[n+](C(C)C(=O)Nc2ccc(C)c([N+](=O)[O-])c2)c1 (stereo unspecified)	3	-36	-3	-17	43*
CCOC(=O)c1c(-c2ccc(OC)cc2)csc1NC(=O)CNCc1ccco1	-1	-7	1	1	3
COc1ccc(C)cc1NC(=O)NCCC1=CCCCC1	-1	-22	-3	-30	86*
CN(CCCCOc1ccc(F)cc1)Cc1ccccc1	-1	-3	-2	-25	33*
O=C(NCCc1ccc(Cl)cc1)c1ccc2c(c1)OCCO2	-1	-23	-2	-7	8
Cc1nc2nc(SCC(=O)NCCCN3CCCCCC3)nn2c(C)c1Cc1ccccc1	0	-11	-4	5	-6
CN(C(=S)Nc1ccc(Oc2ccccc2)cc1)c1ccc(O)cc1	-1	82*	?	10	-8
O=[N+]([O-])c1ccccc1OCCNCc1ccccc1	23	-76	1	-31	78*
COc1ccccc1CNS(=O)(=O)c1ccc2[nH]c3c(c2c1)CCCCC3	2	nt	nt	4	nt
OCCNCC1(O)C2CC3CC(C2)CC1C3 (stereo unspecified)	1	-12	0	-2	0
C=CCc1cccc(/C=N/NC(=O)C[n+]2ccccc2)c1O	0	-12	10	-20	53*
COc1ccccc1CNC(=O)c1ccc(Cn2c(SCc3ccccc3)nc3cccnc32)cc1	0	nt	nt	1	nt
COc1cc(C(=O)O/N=C(\N)c2ccc([N+](=O)[O-])cc2)cc(OC)c1OC	1	15	8	-6	13
Cc1cccc(NC(=O)C2CCCN(C(=O)Nc3ccc(F)cc3)C2)c1 (stereo unspecified)	-2	-20	-4	1	31*
O=C(NCCc1ccc(Cl)cc1)c1ccc(CS(=O)(=O)c2ccc(Cl)cc2)o1	nt	nt	nt	-11	nt
COc1ccc2cc(C(=O)C3CCCN(C(=O)/C=C/c4ccccn4)C3)ccc2c1 (stereo unspecified)	0	2	-2	-9	5
COc1cccc(C(=O)Nc2ccccc2C(=O)OCc2cc(=O)n3c4c(sc3n2)CCCC4)c1	2	nt	nt	1	nt

Bioassay records as filed in PubChem.
